From PubChem BioAssay (NCATS)
Inconclusive results are not listed. Where a call stands in place of a potency, no number is given. Calls of active or inactive are those of the source. The call rests on the fitted dose curve; in most records, active means well fitted curve in the direction sought with a large enough effect; inconclusive means small, poorly fitted or top-dose-only effect, or another doubt; inactive means no such curve, though single readings can be large; an effect the other way counts as inactive or inconclusive.

Experiments:
[1] = qHTS of pediatric cancer cell lines to identify multiple opportunities for drug repurposing: Primary screen for LAN-5 cells (AID 1347100)
In short: (§1)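 Cells (500-1,000/well) rested 5 h, then received compounds for 48 h; metabolically active cells were measured by CellTiter-Glo luminescence. Final concentrations spanned up to 46 µM (MIPE, 11-point) or 0.59 nM-46 µM (NPC, 8-point) in primary screens, 11-point in follow-ups.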

[2] = qHTS of pediatric cancer cell lines to identify multiple opportunities for drug repurposing: Primary screen for OHS-50 cells (AID 1347103); further: nearly all actives have a fitted effect of over 40% in size; further: potency means the concentration at half of the fitted maximal effect
In short: as §1

[3] = qHTS of pediatric cancer cell lines to identify multiple opportunities for drug repurposing: Primary screen for RD cells (AID 1347104); further: potency means the concentration at half of the fitted maximal effect; nearly all actives have a fitted effect of over 55% in size
In short: (§2)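 Luminescence from CellTiter-Glo served as readout of metabolically active cells after 48 h compound exposure. Titrations: MIPE 11-point, from 0.78 nM; NPC 8-point, from 0.59 nM (final). Concentration-response curves came straight from the primary screen.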

[4] = qHTS of pediatric cancer cell lines to identify multiple opportunities for drug repurposing: Primary screen for control Hh wild type fibroblast cells (AID 1347106);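 further: series mostly up to about 46 µM; a drop in luminescence marks cytotoxicity and a rise apparent proliferation; nearly all actives have a fitted effect of over 55% in size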
In short: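 Viability after 48 h compound treatment at 37C, 500-1,000 cells/well, read as ATP luminescence with CellTiter-Glo. Primary screens used 11-point (MIPE, 0.78 nM-46 µM) or 8-point (NPC, 0.59 nM-46 µM) final concentrations; follow-up screens used 11-point dilutions.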

[5] = qHTS of pediatric cancer cell lines to identify multiple opportunities for drug repurposing: Confirmatory screen for NB1643 cells (AID 1347109); further: nearly all actives have a fitted effect of over 45% in size; further: potency means the concentration at half of the fitted maximal effect
In short: as §1

[6] = qHTS of pediatric cancer cell lines to identify multiple opportunities for drug repurposing: Confirmatory screen for SK-N-MC cells (AID 1347111);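 further: potency means the concentration at half of the fitted maximal effect; cells exposed to compound for 48 h before the readout; nearly all actives have a fitted effect of over 70% in size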
In short: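 Seed 500-1,000 cells/well; rest 5 h at 37 degrees C. Pin-transfer compounds, 11-point titration. Incubate 48 h. Add CellTiter-Glo, 15 min RT, read luminescence.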

[7] = qHTS of pediatric cancer cell lines to identify multiple opportunities for drug repurposing: Confirmatory screen for BT-12 cells (AID 1347112); further: nearly all actives have a fitted effect of over 55% in size; further: potency means the concentration at half of the fitted maximal effect
In short: as §1

[8] = qHTS of pediatric cancer cell lines to identify multiple opportunities for drug repurposing: Confirmatory screen for LAN-5 cells (AID 1347113); further: nearly all actives have a fitted effect of over 65% in size; further: potency means the concentration at half of the fitted maximal effect
In short: as §1

[9] = qHTS of pediatric cancer cell lines to identify multiple opportunities for drug repurposing: Confirmatory screen for NB-EBc1 cells (AID 1347115);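 further: cells exposed to compound for 48 h before the viability read; nearly all actives have a fitted effect of over 45% in size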; further: potency means the concentration at half of the fitted maximal effect
In short: as §1

[10] = qHTS of pediatric cancer cell lines to identify multiple opportunities for drug repurposing: Confirmatory screen for SJ-GBM2 cells (AID 1347116); further: nearly all actives have a fitted effect of over 60% in size; further: potency means the concentration at half of the fitted maximal effect
In short: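 Viability measured as metabolically active cells via CellTiter-Glo luminescence following 48 hours of compound exposure, 11-point dilutions in confirmatory testing. 500-1,000 cells/well plated 5 hours before dosing; controls were DMSO and 2.3 µM bortezomib.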

[11] = qHTS of pediatric cancer cell lines to identify multiple opportunities for drug repurposing: Confirmatory screen for BT-37 cells (AID 1347117); further: nearly all actives have a fitted effect of over 55% in size; further: potency means the concentration at half of the fitted maximal effect
In short: as §1

[12] = qHTS of pediatric cancer cell lines to identify multiple opportunities for drug repurposing: Primary screen for NB1643 cells (AID 1347099); further: potency means the concentration at half of the fitted maximal effect; nearly all actives have a fitted effect of over 50% in size
In short: as §2

[13] = qHTS of pediatric cancer cell lines to identify multiple opportunities for drug repurposing: Primary screen for MG 63 (6-TG R) cells (AID 1347105); further: nearly all actives have a fitted effect of over 50% in size; further: potency means the concentration at half of the fitted maximal effect
In short: as §2

[14] = qHTS of pediatric cancer cell lines to identify multiple opportunities for drug repurposing: Primary screen for Rh30 cells (AID 1347107); further: series mostly up to about 46 µM; nearly all actives have a fitted effect of over 75% in size
In short: as §1

[15] = qHTS of pediatric cancer cell lines to identify multiple opportunities for drug repurposing: Primary screen for BT-12 cells (AID 1347101); further: nearly all actives have a fitted effect of over 25% in size
In short: as §1

[16] = qHTS of pediatric cancer cell lines to identify multiple opportunities for drug repurposing: Primary screen for Rh41 cells (AID 1347108); further: nearly all actives have a fitted effect of over 70% in size; further: potency means the concentration at half of the fitted maximal effect
In short: as §2

[17] = qHTS of pediatric cancer cell lines to identify multiple opportunities for drug repurposing: Confirmatory screen for A673 cells (AID 1347110);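 further: cells exposed to compound for 48 h before the viability read; nearly all actives have a fitted effect of over 65% in size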; further: potency means the concentration at half of the fitted maximal effect
In short: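 A673 cells at 500-1,000 cells/well were dosed 5 h after plating, in dilution series up to 46 uM final; primary runs used 8 or 11 points and confirmatory runs used 11 points. Viability was read by CellTiter-Glo luminescence after 48 h, against DMSO and 2.3 uM bortezomib controls.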

Row | SMILES | Potency [1] | Potency [2] | Potency [3] | Potency [4] | Potency [5] | Potency [6] | Potency [7] | Potency [8] | Potency [9] | Potency [10] | Potency [11] | Potency [12] | Potency [13] | Potency [14] | Potency [15] | Potency [16] | Potency [17]
1 | Cc1cnc(-c2cnc(NCCNc3ccc(C#N)cn3)nc2-c2ccc(Cl)cc2Cl)[nH]1 | inactive | inactive | 20900 nM (active) | inactive | inactive | 11700 nM (active) | inactive | inactive | 14700 nM (active) | inactive | inactive |  |  |  |  |  | 
2 | COC(=O)C1=C(C)NC(C)=C(C(=O)OCCN2CCN(C(c3ccccc3)c3ccccc3)CC2)C1c1cccc([N+](=O)[O-])c1 (stereo unspecified) |  |  |  | inactive |  |  |  |  |  |  |  | 16800 nM (active) | inactive | inactive |  |  | 
3 | Cc1c(Cn2c(C)nc3c(C(=O)O)cc(N4CCOCC4)cc32)cccc1C(F)(F)F | inactive |  | 1660 nM (active) |  | inactive |  | inactive |  | inactive | inactive |  |  | 2960 nM (active) |  | inactive | 7430 nM (active) | inactive
4 | COc1cccc(Nc2c(C(N)=O)cnc3c(C)cc(S(=O)(=O)c4cccc(C(=O)N(C)C)c4)cc23)c1 |  |  |  | inactive | inactive |  | inactive | inactive | inactive | inactive | inactive |  |  | inactive |  | inactive | inactive
5 | OCCCNc1cc(-c2ccnc(Nc3cccc(Cl)c3)n2)ccn1 |  | 153 nM (active) |  |  | 104 nM (active) | 261 nM (active) | 329 nM (active) | 261 nM (active) | inactive | 369 nM (active) | 261 nM (active) |  |  | inactive |  | 235 nM (active) | 92.8 nM (active)
